Data from PubChem BioAssay (Tox21).
Records with an inconclusive call do not appear. Unmarked numbers belong to inactive results. Activity calls are given as the source filed them. Calls come from the whole dose curve.

Target: 5-hydroxytryptamine receptor 2A (Homo sapiens) (UniProt P28223)
Test: 5-hydroxytryptamine receptor 2A (HTR2A) small molecule agonists, cell-based qHTS assay (AID 1963587); note: nearly all actives have a fitted effect of over 30% in size
Settings: HTR2A-CHO cells, calcium flux fluorescence, agonist mode; series mostly up to 76.8 µM; activation: at the top concentration
Summary of the method: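 HTR2A-CHO cells, plated 18 h at 37 C/5% CO2, dye-loaded 1 h at 37 C; compounds in DMSO added by pin tool (agonist mode). Intracellular calcium flux read as kinetic fluorescence on FDSS over 2 min at 1 s intervals.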
% is set by controls: 0 for no effect and ±100 for the full control effect; potency is the fitted concentration of half-maximal effect.

Chain of 5-hydroxytryptamine receptor 2A (Homo sapiens) (P28223 whole entry, looked up): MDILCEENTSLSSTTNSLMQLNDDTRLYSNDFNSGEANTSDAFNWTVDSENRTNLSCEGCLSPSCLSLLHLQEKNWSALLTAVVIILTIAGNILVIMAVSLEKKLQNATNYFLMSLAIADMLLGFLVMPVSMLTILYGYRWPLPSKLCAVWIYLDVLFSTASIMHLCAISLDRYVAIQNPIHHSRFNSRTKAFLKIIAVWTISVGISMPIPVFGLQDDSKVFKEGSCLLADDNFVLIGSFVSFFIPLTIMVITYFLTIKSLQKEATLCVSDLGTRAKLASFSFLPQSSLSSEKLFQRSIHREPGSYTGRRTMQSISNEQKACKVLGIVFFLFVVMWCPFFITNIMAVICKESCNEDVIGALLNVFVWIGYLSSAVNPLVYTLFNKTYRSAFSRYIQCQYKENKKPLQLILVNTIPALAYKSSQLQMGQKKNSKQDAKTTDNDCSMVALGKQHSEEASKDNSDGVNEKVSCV

Compound	activation	Potency
CC(C)OCC1CO1 (stereo not drawn)	7.64%	
CCCCCCC(CO)CCCC (stereo not drawn)	-2.52%	
S=C(SSSSSSC(=S)N1CCCCC1)N1CCCCC1	13.8% [at 15.9 µM]	
CO[Si](CCCS)(OC)OC	-0.0577%	
NC(=O)C(=O)N/N=C/c1ccc([N+](=O)[O-])o1	0.486% [at 35.6 µM]	
CC(C)OC(=O)C(C(=O)OC(C)C)=C1SC=CS1	16.7% [at 35.6 µM]	
O=S(O)O	4.7% [at 15.9 µM]	
O=C1O[C@@H]2[C@@H](O)[C@H](O)O[C@@H]2[C@H]1O	-0.872%	
CCc1ccc(CC)cc1	15.1%	
O=CCCc1ccccc1	-8.25%	
Cc1oc(-c2ccccc2)nc1CCC(=O)c1ccc(CC2SC(=O)NC2=O)cc1 (stereo not drawn)	-1.33% [at 35.6 µM]	
CCCCNc1ccc(NCCCC)c2c1C(=O)c1ccccc1C2=O	-0.354% [at 15.9 µM]	
O=C(O)c1ccncc1	8.77%	
Clc1cc(Cl)c(-c2c(Cl)c(Cl)cc(Cl)c2Cl)cc1Cl	-6.34% [at 35.6 µM]	
CC(=O)N(CC(O)CN(C(C)=O)c1c(I)c(C(=O)NCC(O)CO)c(I)c(C(=O)NCC(O)CO)c1I)c1c(I)c(C(=O)NCC(O)CO)c(I)c(C(=O)NCC(O)CO)c1I (stereo not drawn)	-0.574% [at 35.6 µM]	
CCCCCCCCCCCCS(=O)(=O)Cl	18.9% [at 15.9 µM]	
CCNC(=O)N1CCN(CCCC(c2ccc(F)cc2)c2ccc(F)cc2)CC1	-8.97% [at 35.6 µM]	

Compound	activation	Potency
CC/C=C\CCOC(=O)c1ccccc1	0.544%	
CCc1cc(Cc2cc(CC)cc(C(C)(C)C)c2O)c(O)c(C(C)(C)C)c1	7.89%	
Clc1ccnc(Cl)n1	1.71%	
OCC(CO)(CO)COCC(CO)(CO)CO	-1.34%	
OCc1ccccn1	1.9% [at 35.6 µM]	
CCOC(=O)/C=C/C(=O)O	0.46%	
CCCCC	1.11%	
Cc1ccc2c(c1)c1c3n2CCNC3CCC1 (stereo not drawn)		9.52 µM (active)
CCOc1ccccc1N	-0.529%	
CC(C(=O)O)c1ccc(C(=O)c2ccccc2)s1 (stereo not drawn)	-17.8% [at 35.6 µM]	
CCCCCCC(=O)OCC	0.893%	
NS(=O)(=O)c1cc(C(=O)NN2C[C@H]3[C@H]4CCC(C4)[C@H]3C2)ccc1Cl	-11.5% [at 35.6 µM]	
CC1(C)S[C@@H]2[C@H](NC(=O)C(C(=O)O)c3ccccc3)C(=O)N2[C@H]1C(=O)O (stereo partly drawn)	-2.16% [at 35.6 µM]	
CC(CC(C#N)(c1ccccc1)C(C)C)N(C)C (stereo not drawn)	-8.92% [at 35.6 µM]	
C=CCCCC	1.1%	
CCCCCCCC1CCCC1=O (stereo not drawn)	-0.672%	
